# Values joined by “and” are separate entries in the source; they are usually repeats but may differ in a detail not shown here. Equal entries are not always repeated. The campaign covered roughly 320,000 compounds. About 2,100 (0.66%) were called active. Inconclusive results (about 53%) are left out. Calls follow the shape of the dose curve; as a rule, active = well fitted inhibition curve with a large enough effect in the signal ratio, with a control signal flat (not every such curve was filed as active); inconclusive = small, poorly fitted or top-dose-only effect, or effect the other way, or a change in a side signal; inactive = flat fitted curve, though single readings scatter; the % refers to the signal ratio. The sample as a whole holds a higher share of actives than the screen did.
# Assay: qHTS Assay for Lipid Storage Modulators in Drosophila S3 Cells;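 as to cell number change: cells counted by Cell Tracker Red CMTPX staining in the red channel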
# Details: BODIPY lipid droplet fluorescence, 18-24 h, cells fed with added oleic acid; cell number change: measured here: cell count max response; series mostly up to 46.1 µM
# Method in brief: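 Drosophila S3 cells loaded with oleic acid (400 uM, as added) and compounds at several concentrations; lipid droplets imaged by 488-nm laser-scanning cytometry, 500–530 nm intensity and object ratio to cell channel. Percent activity normalized to 20 uM Triacsin C.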
# Potency is read from the fitted curve at half-maximal effect.
SMILES,Potency,cell number change
CCOCCCNC(=O)c1cccs1,6.51 µM (active),17.5%
Cc1ccc(NC(=S)NC(C)CCc2ccccc2)cc1C (stereo not given),inactive,23.4%
Cc1ccc(N(CC(N)=O)C2SC(=O)NC2=O)cc1 (stereo not given),inactive,8.58%
Cc1ccc(-n2cc(S(=O)(=O)c3ccc(C)cc3)[nH]c2=O)cc1,inactive,12.8%
CCOc1ccc(S(=O)(=O)N2CCCC(C(=O)N3CCOCC3)C2)cc1Cl (stereo not given),inactive,16.4%
Cc1nnsc1C(=O)NC1CCCc2c1cnn2-c1ccccc1F (stereo not given),4.11 µM (active),–
CCCC(C(=O)NCCC(C)C)N(Cc1ccccc1)C(=O)c1snc(C(N)=O)c1N (stereo not given),3.66 µM (active),-3.86%
CCc1ccc(N2C(=O)C3NN=C(C(=O)OCc4ccccc4)C3C2=O)cc1 (stereo not given),inactive,22.8%
CN(Cc1ccco1)c1ncnc2ccc(-c3ccoc3)cc12,-1.69% and -0.798%,–
CN1CCCN(C(=O)c2ccccc2Cl)CC1,inactive,-6.61%
COc1cccc(NC(=O)COC(=O)CCn2c(C)csc2=O)c1,inactive,-50%
COc1cc(OC)cc(C(=O)NCC(=O)OCC(=O)c2cc(OC)ccc2OC)c1,23.1 µM (active),-7.21%
COc1ccc(Cn2c(CCC(=O)N3CCN(c4ccccn4)CC3)nc3ncccc3c2=O)cc1,inactive,-8.69%
Cc1cc2occ(CC(=O)Nc3nccs3)c2cc1C(C)C,inactive,–
Cc1ccccc1C1c2[nH]c3ccccc3c2C[C@H]2C(=O)N(C3CC3)CC(=O)N12 (stereo not given in full),inactive,-3.81%
CCn1c(NC(=O)c2cccc(Cn3cc(Cl)cn3)c2)nc2ccccc21,inactive,-10.4%
COCCn1nnnc1C(c1ccc(OC)cc1)N1CCN(C(=O)c2ccco2)CC1 (stereo not given),inactive,10.8%
CC(C)N(C)Cc1nnnn1CC(=O)NCc1cc(F)cc(C(F)(F)F)c1,inactive,-9.03%
CCCC1CC(CCc2ccccc2)OS(=O)(=O)N1 (stereo not given),inactive,22.3%
CCOC(=O)c1sc(=NC(=O)c2cccc(C)c2)n(C)c1C,inactive,–

SMILES,Potency,cell number change
CC(C)c1nnc(NC(=O)COc2ccccc2[N+](=O)[O-])s1,inactive,0.142%
Cn1c(=O)c2sccc2n2c(CCCC(=O)NCc3ccco3)nnc12,inactive,-10.3%
CCOC(=O)N1CCN(C2=C(NS(=O)(=O)c3ccc(NC(C)=O)cc3)C(=O)c3ccccc3C2=O)CC1,18.4 µM (active),-22.6%
CCc1cc(=O)oc2cc(C)cc(OCC(=O)NCCCn3ccnc3)c12,inactive,8.87%
COc1ccc(NC(=O)CSc2nnnn2C2CCCC2)cc1,inactive,9.25%
COc1ccccc1NS(=O)(=O)c1ccc2nc(CCl)[nH]c2c1,0.259 µM (active),-11.7%
CCC(C)(C)n1nnnc1C(c1ccc(N(C)C)cc1)N1CCN(C2CCCCC2)CC1 (stereo not given),inactive,1.78%
NC(=O)C1=C[C@@H](c2coc3ccccc3c2=O)C[C@@H](OCc2ccc(CO)cc2)O1,inactive,16%
CC(C)Oc1ccc(CNC(=O)C2CCCN(S(=O)(=O)N3CCOCC3)C2)cc1 (stereo not given),inactive,24.2%
O=C(Cc1ccccc1)NCC(=O)N/N=C/c1ccc([N+](=O)[O-])s1,16.4 µM (active),17.1%
CC(C)CNC(=O)C1CC(=O)OC12CCCCC2 (stereo not given),inactive,–
CCC(O)CNc1nc(-n2nc(C)cc2C)nc2sc3c(c12)CCCC3 (stereo not given),inactive,1.08%
O=C(CS(=O)(=O)c1ccccc1)Nc1nnc(-c2cccs2)o1,inactive,3.1%
O=C(NC(Cc1c[nH]c2ccccc12)C(=O)O)c1ccc(F)cc1 (stereo not given),inactive,-8.38%
COc1ccc(OC)c(NC(=O)COC(=O)CN(C)S(=O)(=O)c2ccc(C)cc2)c1,inactive,1.08%
O=C(c1ccccn1)N1CCN(c2ccc(C(F)(F)F)cn2)CC1,inactive,-1.5%
Nc1cccc2c1C(=O)N(C(=O)/C=C/c1ccc(F)cc1)C2=O,inactive,-29.8%
COC(=O)[C@H](CCSC)NC(=O)Nc1cc(C)ccc1C,inactive,–
Cc1cccc(C(=O)OC2CCOC2=O)c1O (stereo not given),0.731 µM (active),4.5%
COc1ccc(CCNC(=O)CN(C)S(=O)(=O)c2cccc3nsnc23)cc1OC,inactive,0.234%

SMILES,Potency,cell number change
O=C(c1ccccc1)N1N=C(c2ccco2)CC1c1cccs1 (stereo not given),inactive,16.1%
CCN(c1ccccc1)S(=O)(=O)c1cc(NC(=O)COC(=O)C2CC2)ccc1Cl,inactive,6.19%
Cc1cc(C)n2nc(C(=O)OCC(=O)NNC(=O)c3ccc(Cl)cc3)nc2n1,inactive,-14.4%
CCC1CCCCN1C(=O)CSc1nnc(CNC(=O)c2cc(OC)c(OC)c(OC)c2)o1 (stereo not given),inactive,–
O=[N+]([O-])c1cccc(-c2nnc3n2CCCCC3)c1,inactive,8.75%
O=C(CCl)Nc1ccc(N=Nc2ccccc2)cc1,5.8 µM (active),-14.8%
CCN1C(=O)[C@H]2[C@@H](c3ccc(-c4ccc(OC)cc4)c(OC)c3)N3CCCC[C@@]3(C(=O)OC)[C@H]2C1=O,5.8 µM (active),-0.765%
Cc1ccccc1C(=O)Nc1ccc2nc3n(c(=O)c2c1)CCCC3,inactive,22.5%
O=[N+]([O-])c1ccc(Oc2ccc(/C=N/O)cc2)nc1,inactive,-1.55%
O=C(Cn1c2ccccc2c2nc3n(c(=O)c21)CCS3)N1CCCC1,inactive,-22.8%
CCN(CC)C(=O)Oc1ccc(Cl)c2cccnc12,inactive,-13.1%
CC(=O)NCC(=O)N(Cc1ccco1)C1(C(=O)NC2CCCC2)CCCCC1,inactive,17.4%
O=[N+]([O-])c1cccc(C(=S)N2CCCC2)c1,inactive,3.41%
O=C(Nc1nccs1)c1cccc(S(=O)(=O)N2CCOCC2)c1,inactive,0.981%
Cc1nc(SCC(=O)c2ccc(Cl)cc2)c([N+](=O)[O-])[nH]1,inactive,-28.5%
O=C(Nc1ccccc1NC(=O)c1ccco1)c1ccccc1,1.46 µM (active),-10%
CC(C)(C)OC(=O)N/N=C/c1cccc([N+](=O)[O-])c1,inactive,14.2%
CC(C)Oc1ccc(/C=C/C(=O)NCC2COc3ccccc3O2)cc1 (stereo not given),inactive,-3.08%
CN(C)S(=O)(=O)N1CCN(C(=O)c2ccccc2Cl)CC1,inactive,–
